Test results from PubChem BioAssay (EPA / NIEHS).
A structure can be active in one record and inactive in another. Calls of active or inactive are those of the source. How the source made its calls: active means hit-call score of the fitted dose curve at least 0.9, where 1 is the maximum; inactive means score below 0.9.

Assay: CCTE_Shafer_MEA_dev_interburst_interval_mean: CCTE's Neural Network Formation Assay for Mean Interburst Interval, Shafer Lab (AID 2284046)
Description: CCTE_Shafer_MEA_dev assay is conducted using Axion Biosystems 48 well microelectrode array (MEA) plates and Maestro recording system. Each well of the MEA plate contains a grid of 16 microelectrodes embedded in the culture surface. Electrically active cells, such as neurons, can be cultured over the electrodes, and electrical activity in these cells can be recorded extracellularly. The spontaneous firing of neurons is captured from each electrode on a microsecond timescale providing both temporally and spatially precise data. […] The CCTE_Shafer_MEA_dev assay uses primary cultures of rat cortical neurons. Recordings are made on days post-plating 5, 7, 9 and 12. As these cultures mature over time, neural networks develop functional activity and form cohesive networks in which electrical activity can be highly coordinated. CCTE_Shafer_MEA_dev_interburst_interval_mean is 1 of 19 assay components of the CCTE_Shafer_MEA_dev assay. It measures the average time interval between consecutive single-electrode bursts (temporally-clustered groups of action potential firing) during a recording in a microelectrode array (MEA) using Axion Biosystems Maestro 768 channel amplifier with the AxIS adaptive spike detector. The mean inter-burst interval is averaged across the actively bursting electrodes to report a well-mean value. To collapse across multiple recordings made on days post-plating 5, 7, 9 and 12, the trapezoidal area-under-the-curve of the component is calculated.Data from the assay component CCTE_Shafer_MEA_dev_interburst_interval_mean was analyzed into 1 assay endpoint. This assay endpoint, CCTE_Shafer_MEA_dev_interburst_interval_mean, was analyzed in the negative analysis fitting direction relative to DMSO as the negative control and baseline of activity. Using a type of functional reporter, gain or loss-of-signal activity can be used to understand electrical activity.
On the day prior to culture, each well was coated thoroughly with 150 uL of 0.05% polyethyleneimine (PEI, Sigma Cat P3143) in 50 mM HEPES (Sigma Cat H7523) at a pH of 8. The plate was incubated at 37C for one hour. PEI was rinsed out with 500 uL of sterile water three times. Plates were stored at 4C until the day of culture. This culture was plated at a seeding density of 1.5 x 10^5 cells/well on a 48-well MEA plate, prepared as described above. Cells were administered via a 25 uL media/laminin ([…]; Sigma Cat L2020-1MG) drop directly onto the microelectrode array, as adding the cells with the laminin results in better attachment than pre-coating with laminin. After 2 hours, an additional 475 uL of cortical media was added and the cells returned to the incubator. Exposure starts at day 0 of plating and is continued over twelve days of network development until the experiment is terminated. Cells are fed with fresh medium on DIV 5 and 9, following the recordings on those days. The entire volume of media in the well is exchanged and any vehicle or compound treatment is renewed. Complete details are found in OP-NHEERL/ISTD/SBB/TJS/2015-03-r0 (available on request, email shafer.tim@epa.gov). Measurement of the electrical activity is non-invasive, and recordings can be made from the same plate over multiple different days of the culture. In cortical neurons, this allows for the measurement of extracellular action potentials over the period during which networks form in the MEA plate.

AC50, active:
OCC(F)(F)C(F)(F)C(F)(F)C(F)(F)C(F)(F)C(F)(F)C(F)(F)C(F)(F)C(F)(F)C(F)(F)C(F)(F)F 26.4 µM
CC(C)c1c(C(=O)Nc2ccccc2)c(-c2ccccc2)c(-c2ccc(F)cc2)n1CC[C@@H](O)C[C@@H](O)CC(=O)O 0.00832 µM
O=C(CC(=O)C(F)(F)C(F)(F)C(F)(F)F)c1cccs1 5.43 µM
O=P(O)(O)CCC(F)(F)C(F)(F)C(F)(F)C(F)(F)C(F)(F)C(F)(F)C(F)(F)C(F)(F)F 8.6 µM
CN(Cc1cnc2nc(N)nc(N)c2n1)c1ccc(C(=O)N[C@@H](CCC(=O)O)C(=O)O)cc1 0.136 µM
O=C(CCCN1CCC(O)(c2ccc(Cl)cc2)CC1)c1ccc(F)cc1 3.12 µM
Nc1ccn([C@@H]2O[C@H](CO)[C@@H](O)C2O)c(=O)n1 (some centres not stated) 0.695 µM

outcome, inactive:
OCC(F)(F)C(F)(F)C(F)(F)C(F)(F)C(F)(F)C(F)(F)C(F)(F)C(F)(F)C(F)(F)C(F)(F)C(F)(F)F
FCOC(C(F)(F)F)C(F)(F)F
CN(CCO)S(=O)(=O)C(F)(F)C(F)(F)C(F)(F)C(F)(F)C(F)(F)C(F)(F)C(F)(F)C(F)(F)F
O=C(O)CCC(F)(F)C(F)(F)C(F)(F)C(F)(F)C(F)(F)F
COC(=O)C(F)(F)C(F)(F)C(F)(F)C(F)(F)C(F)(F)F
O=C(OC(=O)C(F)(F)C(F)(F)F)C(F)(F)C(F)(F)F
COC(=O)C(F)(F)C(F)(F)C(F)(F)F
O=C(F)C(F)(F)C(F)(F)C(F)(F)C(F)F
O=C(F)C(F)(F)C(F)(F)C(F)(F)C(=O)F
C=CC(F)(F)C(F)(F)C(F)(F)C(F)(F)F
O=C(C=C(O)C(F)(F)F)C(F)(F)F
FC(F)=C(F)C(F)(F)C(F)(F)C(F)(F)C(F)F
O=CC(F)(F)C(F)(F)C(F)(F)F
O=C(O)C(F)(F)OC(F)(F)C(F)(F)OC(F)(F)C(F)(F)OC(F)(F)C(F)(F)C(F)(F)C(F)(F)F
O=CC(F)(F)C(F)(F)C(F)(F)C(F)F
O=P(O)(O)CCC(F)(F)C(F)(F)C(F)(F)C(F)(F)C(F)(F)C(F)(F)F
CN(C)CCOC(c1ccccc1)c1ccccc1
NC(C(F)(F)F)C(F)(F)F
O=C1NS(=O)(=O)c2ccccc21
CC(=O)Nc1ccc(O)cc1
